Over roughly 33,000 sequences, “E-score (-0.5 to 0.5)” has its median near -0.012; the highest 2% begin near 0.27. Shown is part of a subset that was picked to be rich in the highest values.

The experiment deals with T1, Vhr1 (UniProt P40522).
T1 sequence: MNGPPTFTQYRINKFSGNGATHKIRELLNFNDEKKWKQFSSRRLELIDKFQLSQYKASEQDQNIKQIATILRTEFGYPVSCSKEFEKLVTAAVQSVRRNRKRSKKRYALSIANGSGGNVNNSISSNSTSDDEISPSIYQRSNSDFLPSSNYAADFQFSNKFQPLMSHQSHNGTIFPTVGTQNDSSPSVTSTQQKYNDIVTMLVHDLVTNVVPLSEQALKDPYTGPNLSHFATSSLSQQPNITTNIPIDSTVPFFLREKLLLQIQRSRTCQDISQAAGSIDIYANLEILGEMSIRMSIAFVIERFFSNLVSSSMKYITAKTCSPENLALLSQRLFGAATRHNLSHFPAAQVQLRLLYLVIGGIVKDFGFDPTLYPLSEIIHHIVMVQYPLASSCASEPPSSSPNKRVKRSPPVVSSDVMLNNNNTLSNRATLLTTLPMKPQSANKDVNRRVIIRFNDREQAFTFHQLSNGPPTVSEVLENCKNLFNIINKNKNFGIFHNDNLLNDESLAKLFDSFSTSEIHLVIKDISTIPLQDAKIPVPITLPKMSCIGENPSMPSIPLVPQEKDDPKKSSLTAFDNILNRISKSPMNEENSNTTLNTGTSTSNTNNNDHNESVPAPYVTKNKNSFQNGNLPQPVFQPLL
The experiment can be described thus: PBM E-score (8-mer binding enrichment) (E-score (-0.5 to 0.5)); higher = stronger / more preferred TF binding. To be noted: protein concentration: 200 nM; construct: GST-full length. Put shortly:
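Using PURExpress in vitro transcription/translation, GST-tagged yeast transcription factors were made in full-length or DNA-binding-domain form. These were applied at about 100-200 nM to double-stranded universal all-10-mer Agilent arrays, and bound protein was detected with fluorescent anti-GST. Scans were normalised with masliner before the Universal PBM Analysis Suite assigned E-scores to ungapped eight-base words pooled with their reverse complements.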
In the case of CGTCATTC, the “PBM E-score” value stood at 0.177.

In the case of CGTGAGTC, the “PBM E-score” value came out at 0.428.

With AGAACACT, the “PBM E-score” value was 0.108.

With CCCCATGC, the “PBM E-score” value came out at -0.0398.

On to AGTGATTA, for which the “PBM E-score” value was 0.216.

As for CTAGTCAA, the “PBM E-score” value is 0.124.

For AAATCATG, the “PBM E-score” value was determined as 0.29.

In the case of CATGAGTA, the “PBM E-score” value came to 0.225.

CCGAGAGC: the “PBM E-score” value is -0.0932.

For CCACGAAC, the “PBM E-score” value amounted to 0.101.

With ACTGGGGA, the “PBM E-score” value is -0.0871.

Take CACACCTC: the “PBM E-score” value worked out at 0.285.

With ACTGGCGA, the “PBM E-score” value worked out at 0.124.

In the case of ATAGCGTA, the “PBM E-score” value was determined as -0.0276.

As for CGTCATTA, the “PBM E-score” value is -0.122.

ACCAGCGT: the “PBM E-score” value is 0.0656.

Regarding ACCTCCTG, the “PBM E-score” value is -0.139.

As to AGTGTGAT, the “PBM E-score” value stood at 0.296.

As to CCCTTCTA, the “PBM E-score” value is -0.218.

For the sequence ACACACGG, the “PBM E-score” value came out at 0.155.

Regarding GCTAGTCA, the “PBM E-score” value worked out at 0.284.

ACTCGCCT: the “PBM E-score” value was determined as 0.0445.

As for GACACATA, the “PBM E-score” value came to 0.197.

On to GAAGAAAA, for which the “PBM E-score” value was -0.221.

Consider CACGACTA, for which the “PBM E-score” value was determined as 0.209.

ACCCATAT: the “PBM E-score” value is 0.296.

For the sequence AACCAACT, the “PBM E-score” value is 0.0869.

For the sequence TCTTAACA, the “PBM E-score” value was -0.0919.

Consider CTTGAGGC, for which the “PBM E-score” value came out at -0.174.

Consider CGGGAGAC, for which the “PBM E-score” value came to -0.0366.

On to ACGTTGCA, for which the “PBM E-score” value was -0.0853.

With ACCCGCCG, the “PBM E-score” value stood at 0.197.

Turning to CTGATGGC, the “PBM E-score” value amounted to 0.0804.

As to CGTCCCAC, the “PBM E-score” value amounted to 0.0371.

Regarding ATACTGAG, the “PBM E-score” value is 0.302.

For the sequence GTCACAGA, the “PBM E-score” value worked out at 0.157.

Consider CGCGACTC, for which the “PBM E-score” value came to 0.449.

Turning to TCTCAACA, the “PBM E-score” value was 0.113.

In the case of GCTGACAA, the “PBM E-score” value was determined as -0.0645.

Take CGCAATCC: the “PBM E-score” value turned out to be -0.0979.

For the sequence TCAAGCGA, the “PBM E-score” value is -0.0594.

In the case of AGCCAGTG, the “PBM E-score” value was 0.00862.

With ACATCTAC, the “PBM E-score” value is 0.155.

For the sequence ATCATTAG, the “PBM E-score” value turned out to be 0.148.

Regarding AGTCGACG, the “PBM E-score” value was 0.278.

On to CAATCGTA, for which the “PBM E-score” value was -0.029.

Take GTACCTAA: the “PBM E-score” value stood at -0.0816.

CCAGCCAA: the “PBM E-score” value is -0.119.

As to CCGAGTAA, the “PBM E-score” value was 0.0614.

On to ATGGCTTC, for which the “PBM E-score” value was 0.00791.

Regarding ATGTAGTA, the “PBM E-score” value worked out at 0.0473.

On to AATGATAA, for which the “PBM E-score” value is 0.106.

CCACCTGG: the “PBM E-score” value turned out to be -0.0837.

Take CTCACCTA: the “PBM E-score” value amounted to 0.103.

In the case of ATGGCTCA, the “PBM E-score” value was determined as 0.293.

For the sequence CTCGCGAC, the “PBM E-score” value was 0.242.

Consider AACTCCGA, for which the “PBM E-score” value stood at 0.115.

Take ACATGAGT: the “PBM E-score” value worked out at 0.279.

Regarding GCTTGCGA, the “PBM E-score” value is 0.295.

For ATGCATGC, the “PBM E-score” value was found to be -0.0419.

Consider TAGACTCA, for which the “PBM E-score” value is 0.221.

Consider CGATCGCA, for which the “PBM E-score” value was 0.178.

Regarding CAGTCATA, the “PBM E-score” value was determined as 0.291.

Regarding ACTGAGCT, the “PBM E-score” value amounted to -0.0929.

CATTAGGA: the “PBM E-score” value stood at -0.0276.

CTTCGACA: the “PBM E-score” value came out at -0.0949.

As to AGTCAACG, the “PBM E-score” value turned out to be 0.278.

Take CCTTCCCC: the “PBM E-score” value was 0.0876.

Turning to CACTCAGA, the “PBM E-score” value turned out to be 0.12.

With AAACCATC, the “PBM E-score” value amounted to 0.273.

As to CAGACTGC, the “PBM E-score” value is 0.00779.

Consider ACTCAACG, for which the “PBM E-score” value is 0.171.

For CTGAGTGC, the “PBM E-score” value came to 0.0204.

In the case of AATGACTA, the “PBM E-score” value was 0.353.

For ATGAGTTC, the “PBM E-score” value was 0.00071.

Turning to ATTCACCG, the “PBM E-score” value was 0.159.

For TGAGTCAA, the “PBM E-score” value is 0.419.

Take GTGATTGA: the “PBM E-score” value turned out to be 0.329.

As for GCGCTGGA, the “PBM E-score” value is 0.168.

Turning to ACTTATAT, the “PBM E-score” value was 0.199.

Turning to AGTTGGAT, the “PBM E-score” value was found to be 0.127.

As for ACACATAC, the “PBM E-score” value turned out to be 0.29.

For AAGAGTCC, the “PBM E-score” value is -0.149.

Regarding GGTCAGCA, the “PBM E-score” value amounted to 0.15.

Take CGTGTCTA: the “PBM E-score” value was 0.124.

With TCATGAGA, the “PBM E-score” value is 0.101.

On to ATCGTCTA, for which the “PBM E-score” value was found to be 0.0131.

In the case of CACCCGCA, the “PBM E-score” value was -0.0465.

Regarding ATAGGCCG, the “PBM E-score” value came to -0.229.

In the case of CACGAGTA, the “PBM E-score” value is 0.0881.

Turning to CCCGAGTC, the “PBM E-score” value is 0.387.

On to AATATATA, for which the “PBM E-score” value came out at 0.157.

For AATGTTGA, the “PBM E-score” value came out at 0.043.

As to CTCACCCC, the “PBM E-score” value was found to be 0.318.

Consider GTCCAGCA, for which the “PBM E-score” value amounted to -0.0682.

For the sequence ACATGTGA, the “PBM E-score” value is 0.0459.

Regarding AGTCAGGA, the “PBM E-score” value was 0.355.

On to GGTCGACC, for which the “PBM E-score” value stood at 0.32.

For CGCTCCCC, the “PBM E-score” value stood at -0.16.

ATGGCTCC: the “PBM E-score” value turned out to be 0.325.

Take ATCCTCCC: the “PBM E-score” value stood at -0.107.

As for TAGTCGGA, the “PBM E-score” value was 0.203.

As for ACGACTCA, the “PBM E-score” value was determined as 0.445.

In the case of CTACTATA, the “PBM E-score” value was 0.168.

As for ACACACAA, the “PBM E-score” value is 0.226.

Take CGAATCCC: the “PBM E-score” value is 0.00269.

With GGTCACCA, the “PBM E-score” value was found to be -0.102.

CCTGAGGA: the “PBM E-score” value was -0.0328.

With TAATCGTA, the “PBM E-score” value was 0.114.

On to CTGAGTTC, for which the “PBM E-score” value amounted to 0.0461.

As to ACACTCAG, the “PBM E-score” value is -0.0414.

Take AGAACGAC: the “PBM E-score” value turned out to be 0.00162.

Take GTGGCTTA: the “PBM E-score” value was -0.111.

Consider GGGGCCCA, for which the “PBM E-score” value was -0.0152.

In the case of CGTCCTAA, the “PBM E-score” value is 0.0547.

Take CACAGCCG: the “PBM E-score” value came to 0.281.

As to AGTCGGTG, the “PBM E-score” value came out at 0.246.

Turning to ACATAGTA, the “PBM E-score” value amounted to 0.188.

For CTTACCCC, the “PBM E-score” value is -0.156.

Regarding AGTCTAAG, the “PBM E-score” value was -0.0818.

On to AGAATACT, for which the “PBM E-score” value was 0.0167.

As to AACGCTAC, the “PBM E-score” value is -0.205.

With GAGTTGGC, the “PBM E-score” value is 0.161.

As for AGAGGCTG, the “PBM E-score” value is -0.116.

Turning to TATAGTGA, the “PBM E-score” value was found to be -0.0332.

For TCTAGAAA, the “PBM E-score” value was -0.272.

Turning to GGTACTCA, the “PBM E-score” value came out at 0.281.

With ACGACGCC, the “PBM E-score” value is -0.036.

Consider AATCACAT, for which the “PBM E-score” value was found to be 0.17.

CGCGTACG: the “PBM E-score” value is 0.0931.

In the case of AAACGCAC, the “PBM E-score” value is 0.142.

Turning to CCCCCTCG, the “PBM E-score” value is -0.242.

AGGATCCA: the “PBM E-score” value is 0.0343.

Turning to AGAGGTAT, the “PBM E-score” value is 0.144.

CGACTAAA: the “PBM E-score” value is 0.0758.

Consider CCCATGAC, for which the “PBM E-score” value is 0.332.

In the case of AACCTCTC, the “PBM E-score” value came to -0.172.

For ATAATACG, the “PBM E-score” value was 0.0457.

Consider GCTGAATA, for which the “PBM E-score” value was 0.00091.

For the sequence ATAATCAT, the “PBM E-score” value worked out at 0.389.

As for GCGCTAAA, the “PBM E-score” value is -0.142.

Regarding ATCATATG, the “PBM E-score” value was 0.174.

GTGGACCA: the “PBM E-score” value worked out at 0.0132.

These data come from the supplement of paper PMC3334620.
